Source: PubChem BioAssay (Tox21)
Records with an inconclusive call do not appear. The source made the active and inactive calls. Unless noted, calls come from the whole dose curve.

Tests used:
[1] = Nuclear factor erythroid 2-related factor 2/antioxidant responsive element (Nrf2/ARE) small molecule agonists: qHTS cell viability counter screen in human keratinocytes (AID 1919968; active = well fitted curve in the direction sought with a large enough effect in the repeat runs; an effect the other way counts as inactive or inconclusive; note: nearly all actives have a fitted effect of over 55% in size)
Outline: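 In human HaCaT keratinocytes stably expressing an ARE-driven luciferase, compound exposure lasted 23 h at 37 C under 5% CO2. Viable cells are quantified with a protease-based fluorogenic reagent (CellTiter-Fluor) read 1 h after addition.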

[2] = Nuclear factor erythroid 2-related factor 2/antioxidant responsive element (Nrf2/ARE) small molecule agonists: luciferase reporter gene qHTS assay in human keratinocytes (AID 1919969); note: nearly all actives have a fitted effect of over 35% in size
[3] = biological target: KiSS-1 receptor (Homo sapiens) (UniProt Q969F8); assay: Human kisspeptin (KISS1R) small molecule agonists, calcium flux assay in KISS1R-HEK293 cells (AID 1920064; active = well fitted curve in the direction sought with a large enough effect in the repeat runs; an effect the other way counts as inactive or inconclusive)
Outline: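 Concentration-response testing used 15 concentrations in triplicate on human KISS1R-expressing HEK293 cells. Calcium-dependent fluorescence (Ex/Em 480/540) was followed kinetically for 3 min after compound transfer.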

[4] = G protein-coupled receptor (GPCR) small molecule agonists, calcium flux assay: HEK293 wild type cell line counter screen (AID 1920065)
Outline: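 Fluorescence intensity signals activation. After overnight (18 h) culture and a 1 h calcium dye load at 37 C, compounds are added by pin tool and the plate read at 480/540 nm for 3 min in 1 s steps.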

[5] = p53 small molecule agonists, cell-based qHTS assay with human liver microsomes (AID 1963577);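 note: p53 response element beta-lactamase reporter cells with liver microsomes plus NADPH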
Outline: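 16 h, 37 C exposure of p53RE-bla cells to compounds with human liver microsomes and NADPH (0.5 mg/mL final each); detection via LiveBLAzer mixture, 2 h dark at room temperature.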

[6] = p53 small molecule agonists, cell-based qHTS assay with rat liver microsomes (AID 1963578)
Outline: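 With rat liver microsomes and NADPH present (0.5 mg/mL final each), p53RE-bla cells are treated with compound for 16 h at 37 C. LiveBLAzer detection mixture is then applied for 2 h at room temperature in the dark.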

[7] = p53 small molecule agonists, cell-based qHTS assay with human liver microsomes: qHTS cell viability counter screen (AID 1963579); note: nearly all actives have a fitted effect of over 45% in size
Outline: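 In this multiplexed counter screen, the reporter plates were subsequently treated with CellTiter-Glo so that cell viability, reflected by luminescence, could be recorded for p53RE-bla cells dosed 16 h with compounds under microsomal activation (HLM and NADPH).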

[8] = p53 small molecule agonists, cell-based qHTS assay with rat liver microsomes: qHTS cell viability counter screen (AID 1963580); note: nearly all actives have a fitted effect of over 45% in size
Outline: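 Counter screen for cytotoxicity under metabolic activation: rat liver microsomes and NADPH, 0.5 mg/mL final each, added with compounds to p53RE-bla HCT-116 cells; 16 h at 37 C, then ATP luminescence read.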

[9] = p53 small molecule agonists, cell-based qHTS assay: qHTS cell viability counter screen (AID 1963581); note: nearly all actives have a fitted effect of over 45% in size
Outline: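 Luminescence from CellTiter-Glo, reflecting ATP content, serves as the cytotoxicity measure; it is taken after the 2 h reporter substrate step in HCT-116 p53RE-bla cells dosed for 16 h at 37 C.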

[10] = biological target: 5-hydroxytryptamine receptor 2A (Homo sapiens) (UniProt P28223); assay: 5-hydroxytryptamine receptor 2A (HTR2A) small molecule antagonists, cell-based qHTS assay (AID 1963586); note: nearly all actives have a fitted effect of over 45% in size
Outline: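 CHO cells stably expressing human HTR2A were plated for 18 h at 37 C, then loaded with calcium dye for 1 h. Compounds were preincubated 5 min at room temperature before DOI (4 nM solution) was added. Kinetic fluorescence was read for 3 min.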

[11] = biological target: 5-hydroxytryptamine receptor 2A (Homo sapiens) (UniProt P28223); assay: 5-hydroxytryptamine receptor 2A (HTR2A) small molecule agonists, cell-based qHTS assay (AID 1963587); note: nearly all actives have a fitted effect of over 30% in size
Outline: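 HTR2A-CHO cells, plated 18 h at 37 C/5% CO2, dye-loaded 1 h at 37 C; compounds in DMSO added by pin tool (agonist mode). Intracellular calcium flux read as kinetic fluorescence on FDSS over 2 min at 1 s intervals.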

[12] = biological target: Muscarinic acetylcholine receptor M1 (Homo sapiens) (UniProt P11229); assay: Cholinergic receptor muscarinic 1 (CHRM1) small molecule antagonists, cell-based qHTS assay (AID 1963588); note: nearly all actives have a fitted effect of over 40% in size
Outline: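 Compounds were tested at 15 concentrations in three independent runs. Dye-loaded CHRM1-CHO cells were exposed 5 min at room temperature before stimulation by acetylcholine added at 50nM. Intracellular calcium was read kinetically on FDSS for 3 min.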

[13] = biological target: Muscarinic acetylcholine receptor M1 (Homo sapiens) (UniProt P11229); assay: Cholinergic receptor muscarinic 1 (CHRM1) small molecule agonists, cell-based qHTS assay (AID 1963589); note: nearly all actives have a fitted effect of over 35% in size
Outline: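 Fluorescent calcium dye reports M1 activation in stably transfected CHO cells. Compounds, 15 concentrations, added after 1 h dye loading at 37 C; kinetic reading at 1 sec intervals.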

[14] = cAMP Responsive Elements (CRE) small molecule agonists, cell-based qHTS assay (AID 1963590)
Outline: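 Compound exposure lasted 3 h at 37 C/5% CO2 in CRE-bla HEK 293T cells grown in assay medium with 10% dialyzed FBS and 25 mM HEPES. Reporter signal came from LiveBLAzer B/G FRET substrate, 2 h, room temperature.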

[15] = biological target: Beta-2 adrenergic receptor (Homo sapiens) (UniProt P07550); assay: Adrenergic beta2 receptor (ADRB2) small molecule antagonists, cell-based qHTS assay (AID 1963592); note: series mostly up to about 92 µM; nearly all actives have a fitted effect of over 50% in size
Outline: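 Assay format: CHO-ADRB2 cells, 18-20hr seeding at 37C/5% CO2, then compound plus 1nM isoproterenol agonist mix for 0.5hr RT. Homogeneous time-resolved fluorescence cAMP detection after 1hr, expressed as 665/615 nm ratio.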

[16] = biological target: Beta-2 adrenergic receptor (Homo sapiens) (UniProt P07550); assay: Adrenergic beta2 receptor (ADRB2) small molecule agonists, cell-based qHTS assay (AID 1963593);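 note: CHO cells stably overexpressing human ADRB2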
Outline: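 CHO cells stably over-expressing ADRB2 were plated overnight at 37C, then dosed with compounds plus a stimulation mix containing 100uM IBMX and 25uM Ro-20-1724 for 0.5hr at room temperature. cAMP was measured by HTRF competition, 1hr.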

[17] = biological target: D(2) dopamine receptor (Homo sapiens) (UniProt P14416); assay: Dopamine D2 receptor (DRD2) small molecule agonists, cell-based qHTS assay (AID 1963594); note: nearly all actives have a fitted effect of over 35% in size
Outline: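 HEK293 cells stably expressing DRD2 were cultured 24 h at 37 C, then given Ro20-1724 (0.1 mM final) and compounds for 10 min at room temperature. NKH477 (200nM) was then added for 30 min. cAMP was read by HTRF.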

[18] = p53 small molecule agonists, cell-based qHTS assay (AID 1963582; active = well fitted activation curve with a large enough effect in the signal ratio in the repeat runs, not every such curve was filed as active; the % refers to the signal ratio)
Outline: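 After plating, p53RE-bla cells sat 5 h in the incubator; compounds or DMSO vehicle were pinned in; a 16 h incubation at 37 C followed; FRET substrate was added and, 2 h later at RT, fluorescence was measured.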

[19] = cAMP Responsive Elements (CRE) small molecule antagonists, cell-based qHTS assay (AID 1963591; active = well fitted inhibition curve with a large enough effect in the signal ratio in the repeat runs, not every such curve was filed as active; the % refers to the signal ratio)
Outline: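 Stimulation used NKH477 at a final 0.25 uM for 3 h in compound-treated CRE-bla HEK293T cells, seeded 18 h beforehand. Reporter activity was measured with LiveBLAzer B/G FRET substrate after 2 h at room temperature.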

[20] = biological target: D(2) dopamine receptor (Homo sapiens) (UniProt P14416); assay: Dopamine D2 receptor (DRD2) small molecule antagonists, cell-based qHTS assay (AID 1963595; active = well fitted inhibition curve with a large enough effect in the signal ratio in the repeat runs, with a control signal flat; the % refers to the signal ratio)
Outline: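 Antagonist mode in DRD2-HEK293 cells: after compound addition with 0.1 mM Ro20-1724, cells received quinpirole (12 nM) and NKH477 (200 nM) for 30 min at room temperature; HTRF cAMP read after 1 h detection.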

Measured: Potency

Sequence of Muscarinic acetylcholine receptor M1 (Homo sapiens) (P11229 whole entry, looked up): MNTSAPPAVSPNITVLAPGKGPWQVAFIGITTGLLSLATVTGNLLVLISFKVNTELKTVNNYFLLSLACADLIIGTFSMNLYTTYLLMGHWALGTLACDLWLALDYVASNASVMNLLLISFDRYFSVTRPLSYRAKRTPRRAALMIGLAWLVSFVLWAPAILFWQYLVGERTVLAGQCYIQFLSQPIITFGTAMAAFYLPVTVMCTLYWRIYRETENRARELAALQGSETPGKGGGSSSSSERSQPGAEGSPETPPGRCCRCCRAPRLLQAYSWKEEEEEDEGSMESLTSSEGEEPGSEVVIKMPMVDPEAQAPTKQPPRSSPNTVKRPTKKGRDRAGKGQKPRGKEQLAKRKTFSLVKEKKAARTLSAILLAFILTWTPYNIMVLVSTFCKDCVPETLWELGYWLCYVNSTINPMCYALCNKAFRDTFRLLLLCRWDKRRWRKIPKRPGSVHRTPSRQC
Sequence of D(2) dopamine receptor (Homo sapiens) (P14416 whole entry, looked up): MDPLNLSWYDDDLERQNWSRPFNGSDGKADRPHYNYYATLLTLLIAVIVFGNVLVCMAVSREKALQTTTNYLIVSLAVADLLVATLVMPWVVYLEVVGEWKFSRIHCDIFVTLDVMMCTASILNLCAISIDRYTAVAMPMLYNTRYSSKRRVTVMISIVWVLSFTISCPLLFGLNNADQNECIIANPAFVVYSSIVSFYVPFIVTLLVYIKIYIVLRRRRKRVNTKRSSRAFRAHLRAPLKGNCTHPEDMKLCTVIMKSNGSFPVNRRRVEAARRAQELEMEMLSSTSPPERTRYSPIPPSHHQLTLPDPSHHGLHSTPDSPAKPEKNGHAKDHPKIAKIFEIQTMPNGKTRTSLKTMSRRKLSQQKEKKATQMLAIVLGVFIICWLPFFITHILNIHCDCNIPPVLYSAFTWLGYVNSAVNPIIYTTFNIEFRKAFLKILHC
Sequence of 5-hydroxytryptamine receptor 2A (Homo sapiens) (P28223 whole entry, looked up): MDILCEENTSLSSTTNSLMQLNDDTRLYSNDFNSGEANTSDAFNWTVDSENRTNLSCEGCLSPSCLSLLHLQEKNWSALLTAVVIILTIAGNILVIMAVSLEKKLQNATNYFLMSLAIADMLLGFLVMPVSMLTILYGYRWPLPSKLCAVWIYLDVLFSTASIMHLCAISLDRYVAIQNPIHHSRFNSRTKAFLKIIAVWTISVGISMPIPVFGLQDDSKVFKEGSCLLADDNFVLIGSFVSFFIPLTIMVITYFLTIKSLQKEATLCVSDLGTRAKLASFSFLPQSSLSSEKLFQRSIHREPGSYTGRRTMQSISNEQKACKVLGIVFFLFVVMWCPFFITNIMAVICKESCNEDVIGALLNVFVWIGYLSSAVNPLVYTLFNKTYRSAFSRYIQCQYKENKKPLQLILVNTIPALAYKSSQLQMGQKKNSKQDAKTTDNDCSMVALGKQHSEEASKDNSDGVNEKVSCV
Sequence of KiSS-1 receptor (Homo sapiens) (Q969F8 whole entry, looked up): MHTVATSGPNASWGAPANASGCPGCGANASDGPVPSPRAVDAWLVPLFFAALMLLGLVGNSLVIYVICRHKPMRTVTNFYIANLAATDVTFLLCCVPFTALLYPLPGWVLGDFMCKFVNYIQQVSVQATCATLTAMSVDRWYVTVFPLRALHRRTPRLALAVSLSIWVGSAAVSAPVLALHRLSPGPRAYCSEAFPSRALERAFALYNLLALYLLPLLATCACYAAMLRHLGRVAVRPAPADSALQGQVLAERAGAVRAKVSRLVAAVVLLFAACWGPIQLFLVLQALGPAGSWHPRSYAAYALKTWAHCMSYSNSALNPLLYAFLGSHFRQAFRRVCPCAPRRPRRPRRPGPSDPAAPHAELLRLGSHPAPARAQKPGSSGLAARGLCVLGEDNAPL
Sequence of Beta-2 adrenergic receptor (Homo sapiens) (P07550 whole entry, looked up): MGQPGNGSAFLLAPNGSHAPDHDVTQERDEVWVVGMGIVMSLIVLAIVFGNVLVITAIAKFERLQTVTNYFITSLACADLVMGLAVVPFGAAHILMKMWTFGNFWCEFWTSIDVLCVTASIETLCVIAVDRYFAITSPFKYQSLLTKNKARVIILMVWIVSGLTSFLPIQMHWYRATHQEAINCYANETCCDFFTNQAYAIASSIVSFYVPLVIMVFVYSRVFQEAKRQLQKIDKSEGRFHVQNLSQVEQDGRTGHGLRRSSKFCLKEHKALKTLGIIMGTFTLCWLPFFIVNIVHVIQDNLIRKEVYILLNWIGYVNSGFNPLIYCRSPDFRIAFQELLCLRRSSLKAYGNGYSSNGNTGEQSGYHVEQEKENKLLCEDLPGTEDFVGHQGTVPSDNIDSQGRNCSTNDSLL

Oc1ccc(Oc2ccccc2)cc1
not listed: [18] | [19] | [20]
inactive: all other assays above

Cc1ccc2c(Cl)cc(Cl)c(O)c2n1
not listed: [11] | [16]
inactive: all other assays above

CCCCCO
not listed: [15] | [16]
inactive: all other assays above

CNC(=O)c1ccccc1
not listed: [16] | [17] | [19]
inactive: all other assays above

O=c1c(O)c(O)c1=O
not listed: [12] | [14] | [16]
inactive: all other assays above

Cc1ccc(N)nc1
not listed: [14] | [15] | [16]
inactive: all other assays above

Cc1cc(C)cc([N+](=O)[O-])c1
not listed: [16]
inactive: all other assays above
